This is a sample that favours compounds with a hit; in the whole collection about 2.1% have one here.
aSyn yeast inh = inhibitors of alpha-synuclein toxicity in yeast | Yeast expressing alpha-synuclein, growth rescue, BacTiter-Glo, 24 h | Potency, µM (doses to about 46.1 µM), hits mostly activators | actives 0.14% (n = 370,000) | AID 652106; note: nearly all actives have a fitted effect of over 65% in size
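Screening used galactose-induced yeast with toxic alpha-synuclein levels, exposed to compound for 24 hr at 30 deg C. Cell growth, read with BacTiter-Glo luminescence, gave the measured signal.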
Abeta yeast res = A-beta toxicity reversal in yeast; yeast expressing A-beta42, growth rescue, OD600, 48 h; response scale: 0% DMSO, 100% iron-clioquinol control; Potency, µM (highest dose often 46.1 µM), actives largely listed as activators; AID 1347071; actives 0.063% (n = 410,000); note: nearly all actives have a fitted effect of over 55% in size
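Growth rescue measured by 600 nm absorbance after 48 h yeast culture at 30 C with compound. Values normalized between DMSO and an equimolar ferric chloride plus clioquinol control.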
FUS yeast rescue = rescues growth of FUS-expressing yeast. S. cerevisiae FUS-expressing, growth rescue, OD600, 24 h. Potency, µM (highest dose often 76.6 µM), actives largely listed as activators. actives 0.24% (n = 390,000). AID 1347120; note: nearly all actives have a fitted effect of over 55% in size
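Galactose (2%) drives FUS expression in yeast precultured in raffinose; seeding density OD 0.005. Test compounds incubated 24hr at 30C and 99% humidity before absorbance at 600 nm was measured.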
TDP-43 yeast inh = inhibitors of TDP-43 toxicity in yeast. actives 1.8% (n = 410,000). TDP-43 expressing yeast growth rescue, BacTiter-Glo, 24 h. Potency, µM (highest dose often 46.1 µM), usual class: activators; note: nearly all actives have a fitted effect of over 50% in size
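Galactose-induced TDP-43 yeast, OD600=0.02, compound pinned; 24 hr, 30 deg C; BacTiter-Glo luminescence for growth. Inhibitors of TDP-43 toxicity read as activators.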
Hits are given with their value; [ ] = remark or other dose. Calls come from the whole dose curve; as a rule, active = well fitted curve in the direction sought with a large enough effect; inconclusive = small, poorly fitted or top-dose-only effect, or another doubt; inactive = no such curve, though single readings can be large; an effect the other way counts as inactive or inconclusive.

For C[C@H](CO)N1C[C@H](C)[C@@H](CN(C)C(=O)Nc2ccc3c(c2)OCO3)Oc2c(NC(=O)Nc3ccc(C(F)(F)F)cc3)cccc2C1=O the results were aSyn yeast inh inactive, Abeta yeast res inactive, FUS yeast rescue 22µM and TDP-43 yeast inh inactive.
CCn1c(/C(C#N)=C/c2ccccc2Cl)nc2ccccc21 was read as Abeta yeast res inactive, FUS yeast rescue inactive and TDP-43 yeast inh 18µM.
For Cc1ccc(C(=O)NC(C#N)=C(Cl)Cl)cc1 the results were aSyn yeast inh inactive, Abeta yeast res inactive, FUS yeast rescue inactive and TDP-43 yeast inh 11µM.
`CCNc1nc(NCC)n2c(SCC(=O)Nc3ccc(C)c(C)c3)nnc2n1` gave aSyn yeast inh inactive, Abeta yeast res inactive, FUS yeast rescue inactive and TDP-43 yeast inh inactive.
`COc1ccc(-c2ccnc3c(Br)c(C)nn23)cc1` gave aSyn yeast inh inactive[1.84 µM], Abeta yeast res inactive, FUS yeast rescue inactive and TDP-43 yeast inh 11µM.
For Oc1ccc(Br)cc1-c1nc2cnccn2c1NC1CCCC1 the results were aSyn yeast inh inactive, Abeta yeast res inactive, FUS yeast rescue inactive and TDP-43 yeast inh 22µM.
`COc1ccc(C(=O)/C=C/Nc2ccc([N+](=O)[O-])cc2C)c(OC)c1` gave aSyn yeast inh inactive, Abeta yeast res inactive, FUS yeast rescue inactive and TDP-43 yeast inh inactive.
For O=C(Nc1cccn(Cc2c(Cl)cccc2Cl)c1=O)c1ccccc1Cl the results were aSyn yeast inh inactive, Abeta yeast res inactive, FUS yeast rescue inactive and TDP-43 yeast inh 4µM.
CCCCn1c(N)c(N(CCOC)C(=O)c2ccc3c(c2)OCCO3)c(=O)[nH]c1=O was read as aSyn yeast inh inactive, Abeta yeast res inactive, FUS yeast rescue inactive and TDP-43 yeast inh inactive.
COc1cc2c(cc1OC)C(COc1ccc(F)cc1)N(C(=O)Cc1ccc(F)cc1)CC2 (stereo unspecified) was read as Abeta yeast res inactive and FUS yeast rescue inactive.
For CC(=O)N1CCN(C(=O)CCc2cc(C(C)(C)C)c(O)c(C(C)(C)C)c2)CC1 the results were aSyn yeast inh inactive, Abeta yeast res inactive, FUS yeast rescue inactive and TDP-43 yeast inh inactive.
`Cc1cc(N/N=C/c2ccccc2Cl)nc(NCc2ccccc2)n1` gave aSyn yeast inh inactive, Abeta yeast res inactive, FUS yeast rescue inactive and TDP-43 yeast inh inactive.
`O=C(O)c1ccc(/C=N/Nc2ccc(C(F)(F)F)cn2)cc1` gave aSyn yeast inh inactive, Abeta yeast res inactive, FUS yeast rescue inactive and TDP-43 yeast inh 8.9µM.
For COc1ccc(NC(=O)c2ccc(S(=O)(=O)NCc3cccnc3)cc2)cc1 the results were aSyn yeast inh inactive, Abeta yeast res inactive, FUS yeast rescue inactive and TDP-43 yeast inh inactive.
`S=c1[nH]nc(-c2ccc(Cl)cc2)n1-c1ccc2c(c1)OCCO2` gave aSyn yeast inh inactive, Abeta yeast res inactive, FUS yeast rescue inactive and TDP-43 yeast inh inactive.
COc1ccc(OC)c(-c2nnc3n2N=C(c2ccc(OC)c(OCC4CC4)c2)CS3)c1 was read as Abeta yeast res inactive and FUS yeast rescue 28µM.
For CC(=O)Nc1ccc(S(=O)(=O)N2CCN(c3cc(C)ccc3C)CC2)cc1 the results were aSyn yeast inh inactive, Abeta yeast res inactive, FUS yeast rescue inconclusive and TDP-43 yeast inh 28µM.
Screening O=[N+]([O-])c1ccc(-c2cccnc2)cc1 returned aSyn yeast inh inactive, Abeta yeast res inactive, FUS yeast rescue inactive and TDP-43 yeast inh inactive.
Screening COc1ccc(/C=C(\C#N)C(=O)Nc2cccnc2)cc1 returned aSyn yeast inh inactive, Abeta yeast res inactive and TDP-43 yeast inh inactive.
Screening O=C(COc1ccccc1)NNc1nc2c(F)cccc2s1 returned aSyn yeast inh inactive, Abeta yeast res inactive, FUS yeast rescue inactive and TDP-43 yeast inh inactive.
`CC(=O)Nc1cc2c(cc1[N+](=O)[O-])-c1ccccc1C2=NO` gave aSyn yeast inh inactive, Abeta yeast res inactive and TDP-43 yeast inh inactive.
CC1CN(C(=O)c2ccccc2OCc2ccc(Cl)cc2Cl)CC(C)O1 (stereo unspecified) was read as aSyn yeast inh inactive, Abeta yeast res inactive, FUS yeast rescue inactive and TDP-43 yeast inh 28µM.
Screening C=CCNc1nc(-c2ccc(Cl)cc2)cs1 returned aSyn yeast inh inactive, Abeta yeast res inactive, FUS yeast rescue inactive and TDP-43 yeast inh 11µM.
For COCCN=c1scc(-c2ccccc2)n1/N=C/c1c[nH]c2ccccc12 the results were aSyn yeast inh inactive, Abeta yeast res inactive, FUS yeast rescue inactive and TDP-43 yeast inh 11µM.
COc1ccccc1NS(=O)(=O)c1ccc2ccccc2c1 was read as aSyn yeast inh inactive, Abeta yeast res inactive, FUS yeast rescue inactive and TDP-43 yeast inh 20µM.
For Cc1ccccc1NC1=C(Cl)C(=O)OC1OC(=O)c1ccco1 (stereo unspecified) the results were aSyn yeast inh inactive, Abeta yeast res inactive, FUS yeast rescue inactive and TDP-43 yeast inh inactive.
O=c1[nH]c(C2CCCN(S(=O)(=O)c3ccccc3Cl)C2)nc2c1nnn2Cc1ccc(OC(F)(F)F)cc1 (stereo unspecified) was read as Abeta yeast res inactive, FUS yeast rescue inactive and TDP-43 yeast inh inactive.
For O=C(O)/C=C/C(=O)NCc1csc2ccccc12 the results were aSyn yeast inh inactive, Abeta yeast res inactive, FUS yeast rescue inactive and TDP-43 yeast inh inactive.
CCCCCCCCN1C(=O)[C@H](CC(=O)N2CCN(C(=O)c3ccco3)CC2)C[C@@]2(C(=O)OC)CCCCC=C12 was read as aSyn yeast inh inactive, Abeta yeast res inactive, FUS yeast rescue inconclusive and TDP-43 yeast inh 14µM.
CC(C)c1ccc(C(=O)CSc2n[nH]c(-c3ccncc3)n2)cc1 was read as aSyn yeast inh inactive, Abeta yeast res inactive, FUS yeast rescue inactive and TDP-43 yeast inh 35µM.
`O=C(OCc1nnc(-c2ccc(Cl)cc2)o1)c1ccc(O)cc1` gave aSyn yeast inh inactive, Abeta yeast res inactive, FUS yeast rescue inactive and TDP-43 yeast inh inactive.
Screening COc1ccc2c(c1)C(C)CC(C)(C)N2C(=O)NC1CCCCC1 (stereo unspecified) returned aSyn yeast inh inactive, Abeta yeast res inactive, FUS yeast rescue inactive and TDP-43 yeast inh inactive.
Screening CCOC(=O)CCCCCC(=O)Nc1ccc2c(c1)C(=O)N([C@@H](C)CO)C[C@H](C)[C@H](CN(C)C(=O)Nc1ccc(F)cc1)OCCCC[C@H](C)O2 returned aSyn yeast inh inactive, Abeta yeast res inactive, FUS yeast rescue 22.4µM and TDP-43 yeast inh inactive.
Cc1cc(NC(=O)c2ccc(Br)c(S(=O)(=O)N3CCCC3)c2)no1 was read as aSyn yeast inh inactive, Abeta yeast res inactive, FUS yeast rescue inactive and TDP-43 yeast inh inactive.
`COc1ccccc1N1CCN(c2cc(C)nc3nncn23)CC1` gave Abeta yeast res inactive, FUS yeast rescue inactive and TDP-43 yeast inh inactive.
For CCc1c(C)sc(NC(=O)C2CCCO2)c1C#N (stereo unspecified) the results were aSyn yeast inh inactive, Abeta yeast res inactive, FUS yeast rescue inactive and TDP-43 yeast inh 22µM.
Screening Cc1ccccc1Cn1nnc2c(=O)[nH]c(C3CCCN(C(=O)c4ccc(C(C)(C)C)cc4)C3)nc21 (stereo unspecified) returned Abeta yeast res inactive, FUS yeast rescue inconclusive and TDP-43 yeast inh inconclusive.
